# Measured values: PubChem BioAssay (EPA / NIEHS)
# The source made the active and inactive calls. How the source made its calls: active means hit-call score of the fitted dose curve at least 0.9, where 1 is the maximum; inactive means score below 0.9.
# Test: ATG_CMV_CIS: Attagene CIS-FACTORIAL HepG2 Assay for human CMV (Internal Marker) (AID 2282928);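 further: endpoint acts as a background internal control marker rather than a target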
# Details: HepG2 CMV promoter reporter, transcription factor profiling; actives raise or lower the signal
# Experimental: ATG_CIS is a cell-based, multiplexed-readout assay that uses HepG2, a human liver cell line, with measurements taken at 24 hours after chemical dosing in a 24-well plate.ATG_CMV_CIS is one of 52 assay component(s) measured or calculated from the ATG_CIS assay. It is designed to make measurements of mRNA induction, a form of inducible reporter, as detected with fluorescence intensity signals by Reverse transcription polymerase chain reaction (RT-PCR) and Capillary electrophoresis technology.Data from the assay component ATG_CMV_CIS was analyzed into 1 assay endpoint. This assay endpoint, ATG_CMV_CIS, was analyzed with bidirectional fitting relative to DMSO as the negative control and baseline of activity. Using a type of inducible reporter, measures of mRNA for gain or loss-of-signal activity can be used to understand the background control at the transcription factor-level as they relate to the gene . Furthermore, this assay endpoint can be referred to as a secondary readout, because this assay has produced multiple assay endpoints where this one serves a background control function. To generalize the intended target to other relatable targets, this assay endpoint is annotated to the background measurement intended target family, where the subfamily is internal marker.
# Human liver HepG2 cells are transiently transfected with multiple reporter transcription units (MRTUs) in 6-well plates using FuGene 6 reagent (Roche; 3 ml FuGene/1 mg DNA). The MRTU constructs are regulated by a cis-regulating element (promoter). […] A major difference between the CIS and TRANS system is that in CIS activities of endogenous TFs are measured, whereas the TRANS assay evaluates changes in activities of exogenous, chimeric NR-Gal4 proteins. […] At the end of 24 hour incubation, total RNA was isolated using TriZol reagent (Invitrogen). The isolated RNA is then reverse-transcribed using oligo(dT) primer and Mo-MLV reverse transcriptase (Invitrogen) with DNAse I (Ambion) treatment for 30 min. The one-tenth of the produced cDNA was amplified by PCR using Taq DNA polymerase (Invitrogen) and two reporter sequence-specific primers. The PCR products were fluorescently labeled by primer extension with 6-arboxyfluorescein (6-FAM) 5'-labeled reporter sequence-specific primer (2 min at 95 C, 20 s at 68 C and 10 min at 72 C) and these products were digested with 5U of HpaI (New England Biolabs) for 2h at 37 C. The fragments were purified using Qiaquick PCR columns (Qiagen), analyzed on an ABI 3130xL genetic analyzer (Applied Biosystems) with peak positions identified by using a set of X-rhodamine (ROX)-labeled MapMarker1000 molecular weight standards (BioVentures). The raw capillary electrophoresis data was processed using Attagraph software (Attagene).
SMILES,AC50,outcome
C1CCC(SSC2CCCCC2)CC1,65.6 µM (active),–
O=[N+]([O-])C(CO)(CO)CO,–,inactive
CC(C)(C)c1cc(O)c(C(C)(C)C)cc1O,30.2 µM (active),–
Oc1ccc2ccccc2c1N=Nc1ccccc1,–,inactive
CCCCOC(=O)CCCCCCCCC(=O)OCCCC,–,inactive
Cc1cccc(C)c1O,–,inactive
Cc1cccc([N+](=O)[O-])c1C,–,inactive
CCOC(=O)C(C)(C)Oc1ccc(Cl)cc1,–,inactive
Cc1c(C(=O)O)c(O)cc2c1C(=O)c1c(O)c([C@@H]3O[C@H](CO)[C@@H](O)[C@H](O)[C@H]3O)c(O)c(O)c1C2=O,–,inactive
Nc1nc(N)c2nc(CNc3ccc(C(=O)N[C@@H](CCC(=O)O)C(=O)O)cc3)cnc2n1,0.00818 µM (active),–
CNCc1cc(F)ccc1Oc1ccc(Cl)c(Cl)c1,–,inactive
O=C(O)Cc1ccccc1Nc1c(Cl)cccc1Cl,–,inactive
O=c1[nH]cc(F)c(=O)[nH]1,8.27 µM (active),–
CC(C)c1ccc(C(=O)N=C(N)N)cc1S(C)(=O)=O,–,inactive
CCCCCCCCCCO,–,inactive
COc1cccc2c1C(=O)c1c(O)c3c(c(O)c1C2=O)C[C@@](O)(C(=O)CO)C[C@@H]3O[C@H]1C[C@H](N)[C@H](O)[C@H](C)O1,1.19 µM (active),–
COc1cc(/C=C/C(=O)CC(=O)/C=C/c2ccc(O)c(OC)c2)ccc1O,54.2 µM (active),–
CCNc1cccc(C)c1,–,inactive
Cc1cc(=O)[nH]c(=S)[nH]1,–,inactive
CCCCCCC(=O)OCC,–,inactive

SMILES,AC50,outcome
NC(=O)Cn1c(=O)cc(CCN2CCN(c3nccc4sccc34)CC2)c2ccc(F)cc21,100 µM (active),–
COCCOC[C@H](CC1(C(=O)NC2CCC(C(=O)O)CC2)CCCC1)C(=O)Oc1ccc2c(c1)CCC2 (stereo not given in full),–,inactive
Cc1cccc(Nc2cc(Cl)nc(SCC(=O)O)n2)c1C,–,inactive
CCCCCCCCCCCCCCCCCC(=O)O,–,inactive
COc1cc(-c2nc(NC(=O)c3cc4cc(C)cc(C)c4n3CC(=O)O)sc2CCC2CCCCC2)c(OC)cc1Cl,3.3 µM (active),–
CC(=O)C(C)=CC1C(C)=CCCC1(C)C (stereo not given),–,inactive
C=CCc1ccc(O)c(OC)c1,80.2 µM (active),–
CC(=O)Oc1ccccc1C(=O)O,–,inactive
O=c1c(O)c(-c2ccc(O)c(O)c2)oc2cc(O)cc(O)c12,26.5 µM (active),–
Cc1ccccc1Cl,–,inactive
COc1ccc2c(c1)c(CC(=O)O)c(C)n2C(=O)c1ccc(Cl)cc1,–,inactive
CN[C@H]1CC[C@@H](c2ccc(Cl)c(Cl)c2)c2ccc(S(N)(=O)=O)cc21,–,inactive
Nc1ccc(S(=O)(=O)c2ccc(N)cc2)cc1,–,inactive
C[Si]1(C)O[Si](C)(C)O[Si](C)(C)O[Si](C)(C)O1,–,inactive
CCCCCCCCCCCCCCCC,–,inactive
Cc1ccc(C)c(C)c1,–,inactive
CN1CCN(Cc2cc(-c3ccc4[nH]c(=O)oc4c3)co2)[C@@H](c2ccc(F)cc2)C1,–,inactive
CC=Cc1ccc(O)c(OC)c1,–,inactive
OC[C@@H](O)[C@@H](O)[C@H](O)[C@H](O)CO,–,inactive
CC(=O)OC/C=C(\C)CCC=C(C)C,–,inactive
